Values without a mark were called inactive.

Test in all cases: log2 ratio of Biotin-Ahx-Ub-VS probe labelling (fragment/DMSO); higher = less target engagement (more negative = stronger competition), active = hit call of the paper (q ≤ 0.05, log2 ratio ≤ -1)
Conditions in all cases: compound concentration: 200 uM; treatment time: 3 h

The target in one experiment is T1, OTUD6B (UniProt Q8N6M0).
T1 sequence (whole entry): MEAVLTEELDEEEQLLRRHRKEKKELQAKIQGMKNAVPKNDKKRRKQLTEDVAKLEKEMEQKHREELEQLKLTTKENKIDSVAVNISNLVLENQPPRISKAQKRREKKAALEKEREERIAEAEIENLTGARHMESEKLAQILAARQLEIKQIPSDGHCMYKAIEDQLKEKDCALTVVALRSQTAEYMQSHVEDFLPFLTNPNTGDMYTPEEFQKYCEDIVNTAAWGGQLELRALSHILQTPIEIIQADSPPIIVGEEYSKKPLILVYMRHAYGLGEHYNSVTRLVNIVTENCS
The gist of the method: (§1)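 Labelling with Biotin-Ahx-Ub-VS (0.5 µM final, 1 h) followed a 3 h triplicate treatment of HEK293T lysate (495 µg per sample, Tris/CHAPS/IGEPAL buffer with protease inhibitors) with fragment at 200 µM or vehicle. Labelled DUBs were NeutrAvidin-enriched, digested with LysC and trypsin, and run by diaPASEF LC-MS/MS. The values, average log2 fragment/vehicle ratios by unpaired t-test, come from global-median-normalised Spectronaut label-free quantities. Proteins with ≥2 unique peptides were used.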

For a further experiment, the target named is T2, OTUD7B (UniProt Q6GQQ9).
T2 sequence (whole entry): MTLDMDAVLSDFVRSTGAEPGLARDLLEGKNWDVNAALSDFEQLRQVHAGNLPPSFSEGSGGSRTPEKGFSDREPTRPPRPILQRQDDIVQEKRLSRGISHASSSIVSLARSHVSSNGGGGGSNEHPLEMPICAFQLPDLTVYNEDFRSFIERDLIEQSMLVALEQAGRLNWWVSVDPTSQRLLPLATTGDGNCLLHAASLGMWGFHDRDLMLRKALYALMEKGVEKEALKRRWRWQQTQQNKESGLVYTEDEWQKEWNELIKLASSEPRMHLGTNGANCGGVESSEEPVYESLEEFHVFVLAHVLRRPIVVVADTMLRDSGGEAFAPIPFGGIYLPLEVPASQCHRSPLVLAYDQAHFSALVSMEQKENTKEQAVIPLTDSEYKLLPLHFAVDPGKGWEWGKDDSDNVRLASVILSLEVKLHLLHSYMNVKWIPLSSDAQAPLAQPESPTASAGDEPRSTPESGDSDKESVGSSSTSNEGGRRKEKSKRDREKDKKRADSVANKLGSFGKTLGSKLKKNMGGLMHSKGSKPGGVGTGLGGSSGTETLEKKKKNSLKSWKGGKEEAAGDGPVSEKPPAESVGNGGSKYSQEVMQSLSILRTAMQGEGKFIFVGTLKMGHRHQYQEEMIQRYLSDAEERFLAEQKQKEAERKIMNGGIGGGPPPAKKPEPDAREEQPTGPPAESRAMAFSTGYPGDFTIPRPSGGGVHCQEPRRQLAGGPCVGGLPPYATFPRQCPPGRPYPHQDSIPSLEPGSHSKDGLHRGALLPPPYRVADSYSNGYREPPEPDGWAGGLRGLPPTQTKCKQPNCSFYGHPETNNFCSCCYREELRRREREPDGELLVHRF
In outline:
as §1

A further experiment has as its target PRPF8 (UniProt Q6P2Q9). In outline: as §1
The target in the next experiment is T3, PSMD7 (UniProt P51665).
T3 sequence (whole entry): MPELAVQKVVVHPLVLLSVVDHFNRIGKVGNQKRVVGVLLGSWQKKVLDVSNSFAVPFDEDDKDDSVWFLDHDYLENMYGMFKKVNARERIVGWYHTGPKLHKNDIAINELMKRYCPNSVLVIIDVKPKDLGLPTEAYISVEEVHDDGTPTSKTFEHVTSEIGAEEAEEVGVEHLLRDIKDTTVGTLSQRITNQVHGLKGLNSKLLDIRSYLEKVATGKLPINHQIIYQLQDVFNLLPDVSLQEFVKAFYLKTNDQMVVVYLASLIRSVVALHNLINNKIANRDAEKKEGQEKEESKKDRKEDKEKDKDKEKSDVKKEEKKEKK
The gist of the method: as §1

A further experiment deals with UCHL1 (UniProt P09936). In outline: as §1
Sequence of UCHL1 (P09936 whole entry, looked up): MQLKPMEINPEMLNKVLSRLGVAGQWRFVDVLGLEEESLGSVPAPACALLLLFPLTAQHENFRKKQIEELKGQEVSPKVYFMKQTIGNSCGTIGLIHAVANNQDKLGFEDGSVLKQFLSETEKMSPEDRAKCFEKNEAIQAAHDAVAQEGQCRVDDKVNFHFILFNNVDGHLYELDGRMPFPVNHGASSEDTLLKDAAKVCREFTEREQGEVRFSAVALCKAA
Another experiment has as its target T4, UCHL3 (UniProt P15374).
T4 sequence (whole entry): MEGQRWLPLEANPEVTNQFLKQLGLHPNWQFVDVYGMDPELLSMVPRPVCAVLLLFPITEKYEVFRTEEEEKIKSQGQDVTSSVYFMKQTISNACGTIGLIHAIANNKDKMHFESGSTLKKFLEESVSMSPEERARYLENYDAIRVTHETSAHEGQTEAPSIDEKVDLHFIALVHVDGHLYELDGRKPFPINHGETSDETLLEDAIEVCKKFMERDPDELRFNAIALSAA
In outline:
as §1

For the next experiment, the target named is T5, UCHL5 (UniProt Q9Y5K5).
T5 sequence (whole entry): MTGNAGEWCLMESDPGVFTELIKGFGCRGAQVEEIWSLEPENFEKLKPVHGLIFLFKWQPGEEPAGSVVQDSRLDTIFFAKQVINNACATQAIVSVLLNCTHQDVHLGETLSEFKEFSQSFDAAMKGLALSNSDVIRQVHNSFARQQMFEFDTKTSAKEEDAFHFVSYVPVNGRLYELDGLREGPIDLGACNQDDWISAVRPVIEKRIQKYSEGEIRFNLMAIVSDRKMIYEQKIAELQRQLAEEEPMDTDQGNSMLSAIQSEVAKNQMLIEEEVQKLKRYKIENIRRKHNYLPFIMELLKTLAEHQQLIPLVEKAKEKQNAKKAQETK
In outline: as §1

In a further experiment the target is USP10 (UniProt Q14694). In outline: as §1
Sequence of USP10 (Q14694 whole entry): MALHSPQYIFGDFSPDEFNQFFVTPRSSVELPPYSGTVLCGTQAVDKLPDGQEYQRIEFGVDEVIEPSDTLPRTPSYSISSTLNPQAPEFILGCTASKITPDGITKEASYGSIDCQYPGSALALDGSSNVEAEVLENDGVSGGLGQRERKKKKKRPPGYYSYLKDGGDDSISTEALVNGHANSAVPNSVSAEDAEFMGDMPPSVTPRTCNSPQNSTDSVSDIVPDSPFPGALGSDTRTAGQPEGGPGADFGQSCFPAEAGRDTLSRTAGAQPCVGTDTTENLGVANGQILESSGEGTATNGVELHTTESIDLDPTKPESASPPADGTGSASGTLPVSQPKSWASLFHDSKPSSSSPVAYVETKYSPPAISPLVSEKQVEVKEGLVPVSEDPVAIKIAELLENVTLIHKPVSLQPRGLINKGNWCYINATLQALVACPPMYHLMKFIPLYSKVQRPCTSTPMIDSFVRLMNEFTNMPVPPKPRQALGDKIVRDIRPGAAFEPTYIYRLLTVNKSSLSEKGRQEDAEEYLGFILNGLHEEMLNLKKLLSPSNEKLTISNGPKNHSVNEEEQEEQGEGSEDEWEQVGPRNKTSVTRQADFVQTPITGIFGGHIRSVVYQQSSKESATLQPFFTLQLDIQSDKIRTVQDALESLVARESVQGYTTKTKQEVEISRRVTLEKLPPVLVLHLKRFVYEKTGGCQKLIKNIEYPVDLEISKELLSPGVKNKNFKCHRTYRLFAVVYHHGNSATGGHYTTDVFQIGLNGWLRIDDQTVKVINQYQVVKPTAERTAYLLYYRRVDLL
The target in the next experiment is T6, USP15 (UniProt Q9Y4E8).
T6 sequence (whole entry): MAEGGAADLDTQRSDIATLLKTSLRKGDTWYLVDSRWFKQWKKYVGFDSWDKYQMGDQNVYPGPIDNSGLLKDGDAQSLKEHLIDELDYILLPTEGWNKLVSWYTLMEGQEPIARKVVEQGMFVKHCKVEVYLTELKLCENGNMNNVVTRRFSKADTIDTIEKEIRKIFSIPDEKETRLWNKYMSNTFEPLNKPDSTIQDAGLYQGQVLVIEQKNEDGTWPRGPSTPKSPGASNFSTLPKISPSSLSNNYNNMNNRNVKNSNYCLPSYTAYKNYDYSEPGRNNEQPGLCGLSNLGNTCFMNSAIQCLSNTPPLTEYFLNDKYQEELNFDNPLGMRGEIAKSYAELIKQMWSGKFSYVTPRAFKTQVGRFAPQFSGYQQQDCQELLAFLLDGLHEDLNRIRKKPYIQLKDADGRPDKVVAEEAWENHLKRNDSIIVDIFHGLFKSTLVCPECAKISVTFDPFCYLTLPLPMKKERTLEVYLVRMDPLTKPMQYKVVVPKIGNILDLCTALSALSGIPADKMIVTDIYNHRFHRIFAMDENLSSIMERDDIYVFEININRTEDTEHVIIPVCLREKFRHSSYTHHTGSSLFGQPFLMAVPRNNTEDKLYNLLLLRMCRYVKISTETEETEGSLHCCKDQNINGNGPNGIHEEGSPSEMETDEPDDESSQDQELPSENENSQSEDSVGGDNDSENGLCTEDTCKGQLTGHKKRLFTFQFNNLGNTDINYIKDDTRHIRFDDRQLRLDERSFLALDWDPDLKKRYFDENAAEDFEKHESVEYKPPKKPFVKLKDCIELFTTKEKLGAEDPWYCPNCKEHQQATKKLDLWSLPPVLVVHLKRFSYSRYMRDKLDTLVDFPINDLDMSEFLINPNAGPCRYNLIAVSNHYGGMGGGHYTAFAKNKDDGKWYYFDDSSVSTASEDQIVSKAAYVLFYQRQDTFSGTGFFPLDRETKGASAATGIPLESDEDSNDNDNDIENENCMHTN
In outline: as §1

For a further experiment, the target named is USP16 (UniProt Q9Y5T5). The gist of the method: as §1
Sequence of USP16 (Q9Y5T5 whole entry, looked up): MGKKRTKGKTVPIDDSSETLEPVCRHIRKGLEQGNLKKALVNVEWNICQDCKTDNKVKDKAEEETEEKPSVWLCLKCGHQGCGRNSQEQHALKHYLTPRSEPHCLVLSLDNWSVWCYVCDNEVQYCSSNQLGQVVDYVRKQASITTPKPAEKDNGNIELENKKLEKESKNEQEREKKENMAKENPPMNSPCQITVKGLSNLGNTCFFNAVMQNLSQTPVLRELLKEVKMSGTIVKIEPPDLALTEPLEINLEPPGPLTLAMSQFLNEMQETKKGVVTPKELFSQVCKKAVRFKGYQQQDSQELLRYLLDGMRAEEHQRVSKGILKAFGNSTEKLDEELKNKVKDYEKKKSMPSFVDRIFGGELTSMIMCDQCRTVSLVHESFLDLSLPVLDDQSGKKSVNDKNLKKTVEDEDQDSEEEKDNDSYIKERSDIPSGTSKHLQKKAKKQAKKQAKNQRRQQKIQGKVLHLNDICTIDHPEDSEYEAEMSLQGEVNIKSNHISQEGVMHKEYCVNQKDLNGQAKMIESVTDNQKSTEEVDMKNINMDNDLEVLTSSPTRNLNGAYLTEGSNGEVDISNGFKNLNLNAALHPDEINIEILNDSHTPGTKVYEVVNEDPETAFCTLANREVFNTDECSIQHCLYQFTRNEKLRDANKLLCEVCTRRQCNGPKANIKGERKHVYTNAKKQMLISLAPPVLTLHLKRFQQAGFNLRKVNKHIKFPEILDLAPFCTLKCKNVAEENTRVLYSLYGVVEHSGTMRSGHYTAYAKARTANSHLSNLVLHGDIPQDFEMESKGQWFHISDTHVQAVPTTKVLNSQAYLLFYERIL

As to `O=C(CCl)NCC1(c2ccccc2)CC1`, the “log2 ratio of Biotin-Ahx-Ub-VS probe labelling” value (“log2 ratio” below) with OTUD6B was -0.042; in the experiment with OTUD7B, -0.82; with PRPF8, -0.155; with PSMD7, -0.151; with UCHL1 it was -1.22 (active); with UCHL3, 0.255. In addition, the “log2 ratio” value with UCHL5 is -0.245; with USP10 it was 0.00549; with USP15, -0.107; with USP16, 0.0406.

With `O=C(CCl)N1CCC(OCc2ccccc2F)CC1`, the “log2 ratio” value with OTUD6B is 0.102; with OTUD7B, -0.198; with PRPF8, 0.14; with PSMD7, 0.0473; with UCHL1 it was -1.13 (active); in the experiment with UCHL3, 0.341. The “log2 ratio” value is -0.00457 in the experiment with UCHL5, -0.192 in the experiment with USP10, -0.104 in the experiment with USP15 and -0.184 in the experiment with USP16.

Regarding `Cl.Cn1cnc2cc(CNC(=O)CCl)ccc21`, the “log2 ratio” value with OTUD6B is -0.108; with OTUD7B, -0.399; with PRPF8, 0.126; in the experiment with PSMD7 it was -0.0706; in the experiment with UCHL1 it was -1.72 (active); with UCHL3, 0.249. Moreover, the “log2 ratio” value in the experiment with UCHL5 was 0.000192; in the experiment with USP10 it was -0.194; with USP15 it was -0.333; in the experiment with USP16, -0.459.

As for `CNC(=O)C1(NC(=O)CCl)CCCCC1`, the “log2 ratio” value with OTUD6B was -0.206; with OTUD7B it was -0.687; in the experiment with PRPF8 it was -0.213; in the experiment with PSMD7, -0.128; in the experiment with UCHL1 it was -1.81 (active); in the experiment with UCHL3 it was 0.248. For the same compound, the “log2 ratio” value is -0.358 in the experiment with UCHL5, -0.0869 with USP10, 0.0503 in the experiment with USP15 and 0.154 with USP16.

`Cl.O=C(CN1CCN(C(=O)CCl)CC1)Nc1ccc(F)cc1`: the “log2 ratio” value with OTUD6B is 0.226; with OTUD7B it was 0.0571; with PRPF8, 0.0678; with PSMD7, 0.149; in the experiment with UCHL1, -1.2 (active); with UCHL3, 0.501. The “log2 ratio” value in the experiment with UCHL5 is -0.0699; in the experiment with USP10, -0.0791; with USP15 it was -0.113; with USP16, 0.138.

As for `C/C(=C\CNC(=O)CCl)c1cnn(C)c1.Cl`, the “log2 ratio” value with OTUD6B was -0.0447; with OTUD7B, -0.863; with PRPF8 it was 0.0944; with PSMD7 it was 0.0605; with UCHL1, -1.27 (active); with UCHL3, 0.15. The “log2 ratio” value with UCHL5 was -0.0212; in the experiment with USP10 it was -0.19; with USP15 it was -0.476; with USP16, -0.58.

For `O=C(CCl)Nc1ccc(F)cc1F`, the “log2 ratio” value in the experiment with OTUD6B is -0.161; with OTUD7B it was -0.881; with PRPF8 it was -0.105; with PSMD7 it was -0.179; with UCHL1, -1.47 (active); with UCHL3 it was 0.078. For the same compound, the “log2 ratio” value was -0.242 in the experiment with UCHL5, -0.129 with USP10, -0.34 with USP15 and 0.0073 with USP16.
